Reference: PubChem BioAssay (NCI)
The panel holds about 83,000 compounds, 20% with a hit somewhere; the sample as a whole holds those more often.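 The test compound was applied at a single concentration to cells in 96-well plates for 48 hours, and percent growth was recorded.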 Active and inactive are the calls of the source. Rule for the calls: active = growth percent below 10; inactive = the rest.

System: MDA-MB-468 breast
Assay: NCI-60 one-dose screen, 48 h (100 = growth as untreated, 0 = no growth, -100 = all killed)
Settings: 10 µM unless noted

Row | SMILES | growth
1 | Nc1c(C(=O)Nc2cccc([N+](=O)[O-])c2)sc2nc3c(cc12)C(O)CCC3 (configuration not stated) | 53.5% (inactive)
2 | COc1cccc2c1C(=O)c1c(O)c3c(c(O)c1C2=O)C[C@@](O)(C(=O)CO)C[C@@H]3OC1CC(OC(C)=O)C(OC(C)=O)C(C)O1 (some centres not stated) | -25.8% (active)
3 | Nc1nc(N)c(-c2ccc(Cl)cc2)c(/C=C/c2ccc([N+](=O)[O-])cc2)n1 | 64.7% (inactive)
4 | Cc1csc(N/N=C/c2ccncc2)n1 | 107% (inactive)
5 | Cc1nc2sc(C(=O)Nc3cccc(Br)c3C)c(N)c2cc1C(O)c1ccccc1 (configuration not stated) | 17.9% (inactive)
6 | N#Cc1ccc(-n2nnc3ccccc32)cc1C#N | 99.5% (inactive)
7 | COc1ccc(-c2cc(=O)c3c(OC)c4ccoc4cc3o2)cc1 | 101% (inactive)
